The values below come from PubChem BioAssay (NCATS).

A short description of assay [1]: Cell Viability - LYMP2-019 (AID 973). Also: nearly all actives have a fitted effect of over 55% in size. The gist of the method:
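Human lymphoblastoid cells were seeded at 2500 cells/well, preincubated 5 hr at 37 C, then exposed to compounds for 24 hr at 37 C in complete medium. Intracellular ATP was measured by CellTiter-Glo luminescence; AC50 from Hill fits.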

A short description of assay [2]: Cell Viability - LYMP2-021 (AID 974).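 Also: compound exposure lasts 24 hours at 37 °C; nearly all actives have a fitted effect of over 55% in size.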 The gist of the method: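 Human lymphoblastoid cells (2500/well) were preincubated 5 hr at 37 C, then exposed to compounds for 24 hr at 37 C in complete medium. Intracellular ATP was read by CellTiter-Glo luminescence; AC50 came from Hill-equation fits of concentration-response data.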
Assay [3] in a line: Cell Viability - LYMP2-023 (AID 975).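 Also: cellular ATP measured by luciferase luminescence as viability proxy; nearly all actives have a fitted effect of over 55% in size.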 The gist of the method:
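Human lymphoblastoid cells (2500/well) were preincubated 5 hr at 37 C, then exposed to compounds for 24 hr at 37 C in complete medium. Cellular ATP was read by CellTiter-Glo luminescence, and AC50 came from Hill-equation fits.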

Assay [4] can be described thus: Cell Viability - LYMP2-025 (AID 976). The essentials: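 Human lymphoblastoid LYMP2-025 cells (2500/well) were pre-incubated 5 hr at 37 C, then treated with compounds for 24 hr at 37 C in complete medium. Viability was read as intracellular ATP by CellTiter-Glo luminescence; AC50 from Hill fits.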
Assay [5] can be described thus: Cell Viability - LYMP2-002 (AID 977). The essentials:
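Luminescent ATP readout (CellTiter-Glo, 30 min room temperature) after 24 h compound exposure at 37 C of a human lymphoblastoid line, 2500 cells/well. AC50 values derived by standard Hill fitting of qHTS concentration-response data.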

A short description of assay [6]: Cell Viability - LYMP2-006 (AID 978). Also: nearly all actives have a fitted effect of over 60% in size. The essentials: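 qHTS, 1536-well; 2500 cells/well, 5 hr 37 C; cpd 24 hr 37 C; CellTiter-Glo 30 min RT; luminescence. Tetraoctylammonium bromide pos. ctrl. AC50 via Hill eqn.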
Assay [7] can be described thus: Cell Viability - LYMP2-007 (AID 979).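 Also: cells exposed to compound for 24 h before reading; nearly all actives have a fitted effect of over 60% in size.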 The essentials: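 Human lymphoblastoid cells (2500/well) were plated in complete medium, incubated 5 hr at 37 C, then exposed to compounds for 24 hr at 37 C. Intracellular ATP was read by CellTiter-Glo luminescence after 30 min at room temperature; AC50 from Hill fits.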
The nature of assay [8]: Cell Viability - LYMP2-008 (AID 980). Also: nearly all actives have a fitted effect of over 60% in size. The gist of the method:
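Human lymphoblastoid cells (2500/well) were plated, held 5 hr at 37 C, then exposed to compounds for 24 hr at 37 C in complete medium. Intracellular ATP was read by CellTiter-Glo luminescence; AC50 from Hill-fitted concentration-response.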

Assay [9] is described as follows: Cell Viability - LYMP2-010 (AID 981). Also: nearly all actives have a fitted effect of over 55% in size. The gist of the method:
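Human lymphoblastoid LYMP2-010 cells (2500/well) were preincubated 5 hr at 37 C, then exposed to compounds for 24 hr at 37 C in complete medium. Intracellular ATP was measured by CellTiter-Glo luminescence after 30 min at room temperature; AC50 from Hill-fitted concentration-response.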

A short description of assay [10]: Cell Viability - LYMP2-012 (AID 982).
A short description of assay [11]: Cell Viability - LYMP2-018 (AID 985).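 Also: compound exposure lasted 24 hr at 37 °C; nearly all actives have a fitted effect of over 50% in size.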 The gist of the method: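 Human lymphoblastoid cells (2500/well) were pre-incubated 5 hr at 37 C, then exposed to compounds for 24 hr at 37 C in complete medium. Viability was read as intracellular ATP by CellTiter-Glo luminescence; AC50 values came from Hill-equation fits.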
Assay [12] in a line: Cell Viability - LYMP2-020 (AID 986). Also: nearly all actives have a fitted effect of over 55% in size. The gist of the method: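 Human lymphoblastoid cells, 2500/well, were pre-incubated 5 hr at 37 C, then exposed to compounds for 24 hr at 37 C in complete medium. Intracellular ATP was read by CellTiter-Glo luminescence, and AC50 was derived by Hill fitting of concentration-response data.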
A short description of assay [13]: Cell Viability - LYMP2-022 (AID 987). Also: nearly all actives have a fitted effect of over 55% in size. The gist of the method: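 Human lymphoblastoid cells, 2500/well, preincubated 5 hr at 37 C, then exposed to compounds over a concentration range for 24 hr at 37 C in complete medium. Viability read as intracellular ATP by CellTiter-Glo luminescence after 30 min at room temperature; AC50 from Hill fits.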
Assay [14] in a line: Cell Viability - LYMP2-024 (AID 988). Also: nearly all actives have a fitted effect of over 60% in size. The gist of the method: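 Human lymphoblastoid cells (2500/well) in complete medium were preincubated 5 hr at 37 C, then exposed to compounds for 24 hr at 37 C. Intracellular ATP was read by CellTiter-Glo luminescence; AC50 from Hill-equation fits of concentration-response data.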
The nature of assay [15]: Cell Viability - LYMP2-026 (AID 989). Also: nearly all actives have a fitted effect of over 50% in size. The gist of the method:
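Human lymphoblastoid cells (2500/well) in complete medium were preincubated 5 hr at 37 C, then exposed to compounds for 24 hr at 37 C. Cellular ATP was read by CellTiter-Glo luminescence; AC50 from Hill-equation fits of concentration-response data.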

Assay [16] is described as follows: Cell Viability - LYMP1-002 - Assay at 24 hr (AID 993). The gist of the method:
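Human lymphoblastoid LYMP1-002 cells, 2500/well in complete medium, were treated with compounds for 24 h at 37 C; intracellular ATP was read by CellTiter-Glo luminescence. AC50 values came from Hill-equation fits of qHTS concentration-response data.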

Assay [17] in a line: Cell Viability - LYMP1-002 - Assay at 40 hr (AID 994). Also: nearly all actives have a fitted effect of over 60% in size. The gist of the method:
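Human lymphoblastoid cells, 2500/well in complete medium, were preincubated 5 hr at 37 C, then exposed to compounds for 40 hr at 37 C. Intracellular ATP was read by CellTiter-Glo luminescence after 30 min at room temperature; AC50 from Hill-equation fits.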

The subject of assay [18] is CP194. In words: qHTS profiling for inhibitors of Plasmodium falciparum proliferation (AID 504749). Also: nearly all actives have a fitted effect of over 60% in size. Also: potency is read from the fitted curve at half-maximal effect. The conditions noted are these: P. falciparum in erythrocytes, SYBR Green DNA, 72 h; series mostly up to 28.7 µM. The essentials: (§1)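 P. falciparum-infected erythrocytes (0.3% parasitemia, 2.5% hematocrit final) were exposed to compounds for 72 h at 37 C in 5% CO2, then lysed with SYBR Green buffer overnight at room temperature; parasite DNA fluorescence was normalized to artemisinin and DMSO controls.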

The test system of assay [19] is CP201. The assay is described as above. The conditions noted are these: P. falciparum in erythrocytes, SYBR Green DNA, 72 h; series mostly up to 28.7 µM. The essentials:
as §1

Assay [20] relates to CP268. Described as above. As to conditions: P. falciparum in erythrocytes, SYBR Green DNA, 72 h; series mostly up to 28.7 µM. The gist of the method: as §1

Results filed as inconclusive are left out. Calls of active or inactive are those of the source. Calls follow the shape of the dose curve; as a rule, active = well fitted curve in the direction sought with a large enough effect; inconclusive = small, poorly fitted or top-dose-only effect, or another doubt; inactive = no such curve, though single readings can be large; an effect the other way counts as inactive or inconclusive. Bridge positions count the residues as written; N and C are the ends. Square brackets hold non-standard residues; d marks the D form. Peptide text beside a SMILES is read from it. * marks the point of attachment. Octanoyl(6-Me) = CCC(C)CCCCC(=O)*; Dab = NCC[CH](N)C(=O)O

Regarding `O=C(O)c1ccccc1C(c1ccc(O)cc1)c1ccc(O)cc1`, the Potency result in assay [1], in assay [2], in [3], in assay [4], in [5] and in assay [6] was “inactive” each time. Moreover, the Potency entry in assay [7], in [8], in assay [9], in assay [10], in assay [11] and in assay [12] was “inactive” throughout. For the same compound, the Potency entry in assay [13], in assay [14], in [15], in assay [16] and in assay [17] was “inactive” in each case.

Turning to `CCC(C)CCCCC(=O)NC(CCN)C(=O)NC(C(=O)NC(CCN)C(=O)NC1CCNC(=O)C(C(C)O)NC(=O)C(CCN)NC(=O)C(CCN)NC(=O)C(CC(C)C)NC(=O)C(Cc2ccccc2)NC(=O)C(CCN)NC1=O)C(C)O` (stereo unspecified) ({Octanoyl(6-Me)}-[Dab]T[Dab][Dab][Dab]FL[Dab][Dab]T; lactam 4-C; configuration not given here), the Potency result in [18], in [19] and in [20] was “inactive” each time.

Consider `CC1CCC(C(C)C)C(OC(=O)c2ccccc2O)C1` (stereo unspecified), for which the Potency result in assay [18], in [19] and in assay [20] was “inactive” throughout.

Take `CC(=O)O[C@@]12CO[C@@H]1C[C@H](O)[C@@]1(C)C(=O)[C@H](O)C3=C(C)[C@@H](OC(=O)C(O)[C@@H](NC(=O)OC(C)(C)C)c4ccccc4)C[C@@](O)([C@@H](OC(=O)c4ccccc4)[C@H]21)C3(C)C` (stereo partly specified): in assay [18], the Potency is 0.0675 µM (active).

On to `CC1(C)S[C@@H]2[C@H](NC(=O)COc3ccccc3)C(=O)N2[C@H]1C(=O)O`, for which the Potency result in assay [18], in assay [19] and in assay [20] was “inactive” in each case.

For the compound `O=C1CCc2ccccc2O1`, the Potency entry in assay [1], in assay [2], in assay [3], in [4], in assay [5] and in assay [6] was “inactive” in each case. In addition, the Potency entry in assay [7], in assay [8], in assay [9], in [10], in [11] and in [12] was “inactive” in each case. Besides, the Potency result in [13], in assay [14], in assay [15], in assay [16] and in assay [17] was “inactive” in each case.

As to `c1ccc2scnc2c1`, the Potency result in assay [1], in assay [2], in assay [3], in assay [4], in assay [5] and in assay [6] was “inactive” in each case. The Potency result in assay [7], in assay [8], in assay [9], in [10], in [11] and in assay [12] was “inactive” in each case. The Potency entry in assay [13], in [14], in assay [15], in assay [16] and in [17] was “inactive” in each case.

Take `O=S(=O)(O)c1ccccc1`: the Potency entry in [1], in assay [2], in [3], in assay [4], in assay [5] and in assay [6] was “inactive” each time. The Potency result in assay [7], in assay [8], in [9], in [10], in assay [11] and in assay [12] was “inactive” throughout. In addition, the Potency result in assay [13], in assay [14], in assay [15], in assay [16] and in assay [17] was “inactive” each time.

For `Nc1nc(Cl)nc2c1ncn2C1CC(O)C(CO)O1` (stereo unspecified), the Potency entry in [18], in assay [19] and in assay [20] was “inactive” throughout.

Take `CCN1/C(=C/C=C/C=C/c2sc3ccccc3[n+]2CC)Sc2ccccc21`: the Potency is 6.75 µM (active) in assay [18], 12 µM (active) in assay [19] and 12 µM (active) in [20].

In the case of `O=NCc1ccc([N+](=O)[O-])o1`, the Potency entry in assay [18] and in assay [19] was “inactive” in each case.
